From PubChem BioAssay
A selection: hits, their analogues and other compounds. The true share with any hit is near 2.8%.
SENP7 block: SENP7 protease inhibition. Q9BQF6. recombinant SENP7, Z-RLRGG-aminoluciferin luminescence, 40 min. inhibition, % at 5 µM. 330,000 compounds, 1.5% hits;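 active = inhibition above about 50% at the single test dose, limit read from the data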;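 also: plate controls were DMSO with enzyme for no effect and no enzyme buffer wells for full effect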
HSP90 inh: inhibitors of HSP90 luciferase refolding in rabbit reticulocyte lysate; luciferase refolding luminescence, 3 h; AID 1789; inhibition, % at 5.6 µM; 290,000 compounds, 0.91% hits;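 active = inhibition above the screen-wide mean plus 3 SD, computed separately per campaign, cut at about 16% in these data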;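 also: 0% = DMSO wells and 100% = 60 µM geldanamycin wells; inhibitors lower the luminescence because luciferase stays unfolded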
SENP8 block-1: SENP8 (human) protease inhibition; Q96LD8; recombinant SENP8, Nedd8 substrate fluorescence; inhibition, % at 20 µM; 360,000 compounds, 0.64% hits; in the data active = inhibition mostly above about 40%, no sharp cut-off; inactive = mostly below about 27%
Target sequence (Q96LD8 whole entry, looked up): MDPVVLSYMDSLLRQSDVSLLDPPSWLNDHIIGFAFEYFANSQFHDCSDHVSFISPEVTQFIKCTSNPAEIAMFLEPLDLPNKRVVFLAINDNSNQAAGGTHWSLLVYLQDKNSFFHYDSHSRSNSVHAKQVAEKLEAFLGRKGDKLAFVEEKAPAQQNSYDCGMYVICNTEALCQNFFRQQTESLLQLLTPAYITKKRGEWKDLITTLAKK
SENP6 inh: blocks the human protease SENP6. Recombinant SENP6 catalytic domain, aminoluciferin luminescence. Q9GZR1. inhibition, % at 10 µM. 330,000 compounds, 1.8% hits;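 active = inhibition above about 50% at the single tested dose, limit read from the data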;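 also: plate controls were DMSO wells with enzyme for no effect and DMSO wells lacking enzyme for full effect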
SENP8 block-2: SENP8 protease inhibition; Q96LD8; purified SENP8, Z-RLRGG-aminoluciferin cleavage, luminescence; inhibition, % at 10 µM; 330,000 compounds, 1.2% hits; in the data active = inhibition above about 50%
An asterisk follows results filed as active.

What do the screens show for `CCc1ccc2c(c1)c(N=NC1=NC(=O)CS1)c(O)n2C`?
SENP7 block: 6; HSP90 inh: 3; SENP8 block-1: 40*; SENP6 inh: 5; SENP8 block-2: 3

How did O=C(CCC1CCCC1)N1CCN(C(=O)C2CC2)CC1 do in these assays?
SENP7 block: -2; HSP90 inh: 4; SENP8 block-1: 10; SENP6 inh: -6; SENP8 block-2: -1

How did Oc1c(Br)cc(Br)cc1C=Nc1cccc2ncccc12 do in these assays?
SENP7 block: 14; SENP8 block-1: -8; SENP6 inh: 72*; SENP8 block-2: 50*

What do the screens show for `C/C(=N\NC(=O)c1ccccc1O)c1ccc(NC(=O)c2ccccc2)cc1`?
SENP7 block: -10; HSP90 inh: 0; SENP8 block-1: -138; SENP6 inh: 5; SENP8 block-2: 3

How did COc1ccc(NC(=S)NCCc2ccc(S(N)(=O)=O)cc2)c(OC)c1 do in these assays?
SENP7 block: -2; HSP90 inh: 1; SENP8 block-1: -1; SENP6 inh: -4; SENP8 block-2: 1

Results for O=C(COC(=O)C1CC1)Nc1ccc(N=Nc2ccccc2)cc1 ?
SENP7 block: -2; HSP90 inh: 3; SENP8 block-1: 43*; SENP6 inh: -13; SENP8 block-2: -28

How did O=[N+]([O-])c1cccc(-c2noc(-c3cccs3)n2)c1 do in these assays?
SENP7 block: 75*; HSP90 inh: -6; SENP8 block-1: 17; SENP6 inh: 56*; SENP8 block-2: 34

Results for N#C/C(=N\Nc1ccc(S(=O)(=O)N2CCCCC2)cc1)C(N)=S ?
SENP7 block: 1; HSP90 inh: 2; SENP8 block-1: 45*; SENP6 inh: 1; SENP8 block-2: -2

What do the screens show for `Nc1cc2nc3ccccc3oc-2cc1=O`?
SENP7 block: 13; HSP90 inh: 4; SENP8 block-1: 44*; SENP6 inh: 37; SENP8 block-2: 18

What do the screens show for `CC(C)OC(=O)c1ccc(COC(=O)c2cnccn2)cc1`?
SENP7 block: 69*; HSP90 inh: 0; SENP8 block-1: 4; SENP6 inh: 59*; SENP8 block-2: 42

What do the screens show for `Nc1nn2c(-c3ccccc3)cc(=O)[nH]c2c1N=Nc1ccc(Br)cc1`?
HSP90 inh: -1; SENP8 block-1: 41*

How did COc1ccc(/C=N/Nc2ccccn2)c(OC)c1OC do in these assays?
SENP7 block: 2; HSP90 inh: -1; SENP8 block-1: -7; SENP6 inh: -15; SENP8 block-2: -7

What do the screens show for `Cn1c(CNc2ccccc2O)nc2ccccc21`?
SENP7 block: 28; HSP90 inh: 1; SENP8 block-1: 13; SENP6 inh: 10; SENP8 block-2: -7

Results for C/C(=N\Nc1ccc(C#N)cc1[N+](=O)[O-])c1ccc(O)cc1 ?
SENP7 block: -3; HSP90 inh: 1; SENP8 block-1: 44*; SENP6 inh: -18; SENP8 block-2: 0

How did COc1ccc(-c2cn3cccc(C)c3n2)cc1F do in these assays?
SENP7 block: 60*; HSP90 inh: 1; SENP8 block-1: -298; SENP6 inh: 5; SENP8 block-2: 48

Results for Oc1ccc(C2Nc3cccc4cccc(c34)N2)c(O)c1 ?
SENP7 block: 3; HSP90 inh: -1; SENP8 block-1: 45*; SENP6 inh: 5; SENP8 block-2: -5

Results for Cn1cccc1C(=O)/C(C#N)=C/c1ccc(F)cc1 ?
SENP7 block: 0; HSP90 inh: 3; SENP8 block-1: 10; SENP6 inh: 15; SENP8 block-2: -1

How did Cc1ccc(S(=O)(=O)/N=C2\C(=O)c3ccccc3C([O-])=C2n2cc[n+](CCC(C)C)c2)cc1 do in these assays?
SENP7 block: 30; HSP90 inh: -2; SENP8 block-1: 84*; SENP6 inh: 38; SENP8 block-2: 25

What do the screens show for `O=[N+]([O-])c1cccc(-c2nc3ccc([N+](=O)[O-])cc3[nH]2)c1`?
SENP7 block: 93*; HSP90 inh: 3; SENP8 block-1: 15; SENP6 inh: 99*; SENP8 block-2: 94*

Results for O=C(c1ccc(OC2CCN(Cc3ccccn3)CC2)cc1)N1CCC[C@H]1CO ?
SENP7 block: -12; HSP90 inh: 16*; SENP8 block-1: 5; SENP6 inh: -27; SENP8 block-2: -12

Results for Cc1ccc(S(=O)(=O)/N=S(/c2ccccc2)C(C)C)cc1 (stereo unspecified) ?
SENP7 block: 1; HSP90 inh: -3; SENP8 block-1: 16; SENP6 inh: -14; SENP8 block-2: -1

What do the screens show for `O=C(CSc1cccs1)NCCc1ccccc1`?
SENP7 block: 0; HSP90 inh: 1; SENP8 block-1: -12; SENP6 inh: -2; SENP8 block-2: 3

What do the screens show for `CCN1/C(=C/c2ccc3cc(C)cc(C)c3[n+]2CC)Sc2cc(C)ccc21`?
HSP90 inh: 1; SENP8 block-1: 23*

How did CCOC(=O)C1(C(F)(F)F)N=C(c2cccnc2)OC(N2CCCCC2)=N1 (stereo unspecified) do in these assays?
SENP7 block: -1; HSP90 inh: 3; SENP8 block-1: 20; SENP6 inh: -2; SENP8 block-2: -15

How did Cc1nc(N2CCOCC2)[nH]c(=O)c1[N+](=O)[O-] do in these assays?
SENP7 block: 10; HSP90 inh: 2; SENP8 block-1: 30; SENP6 inh: 12; SENP8 block-2: 0
